# Laboratory results published in publication PMC7862700, “An all-to-all approach to the identification of sequence-specific readers for epigenetic DNA modifications on cytosine”.
# Legend:
# Test in all cases: DAPPL (digital affinity profiling via proximity ligation, sequencing); 10 mM Tris-HCl pH 7.5, 50 mM NaCl, 1 mM DTT, 4% glycerol, room temperature, 30 min; GST-TFs on glutathione beads, 16-mer random dsDNA library, 0.1% formaldehyde crosslink after washing; high values mean tight binding
# FLI1 = molecular target: T1, FLI1 (Homo sapiens, UniProt Q01543 1-452); conditions: protein: recombinant; tags: N-terminal GST; dsDNA, one strand shown
# T1 sequence: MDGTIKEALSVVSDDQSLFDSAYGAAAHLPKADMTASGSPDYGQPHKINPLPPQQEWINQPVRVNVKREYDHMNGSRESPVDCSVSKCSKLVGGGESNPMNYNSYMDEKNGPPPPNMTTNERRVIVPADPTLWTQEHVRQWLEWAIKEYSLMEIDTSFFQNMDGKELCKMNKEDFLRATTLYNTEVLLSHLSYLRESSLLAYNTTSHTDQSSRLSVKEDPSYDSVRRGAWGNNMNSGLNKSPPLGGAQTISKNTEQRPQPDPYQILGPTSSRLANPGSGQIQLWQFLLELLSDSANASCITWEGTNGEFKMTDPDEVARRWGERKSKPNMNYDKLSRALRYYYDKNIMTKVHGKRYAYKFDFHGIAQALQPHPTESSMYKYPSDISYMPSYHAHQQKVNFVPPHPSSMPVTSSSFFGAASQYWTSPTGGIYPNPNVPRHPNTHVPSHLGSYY
# Procedure, shortened: (§1)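 Each value of binding signal is a hexamer's read frequency for a factor divided by the same hexamer's frequency in the tag-only sample. Barcoded, bead-captured GST fusions of human transcription factors made in yeast were pooled with that sample and incubated with 200 nmole of a random double-stranded 16-mer DNA library in Tris/NaCl/DTT/glycerol buffer at room temperature for 30 min. Washing, 0.1% formaldehyde crosslinking, proximity ligation, PCR and Illumina NextSeq500 sequencing followed.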
# ELK1 = molecular target: T2, ELK1 (Homo sapiens, UniProt P19419 1-428); conditions: protein: recombinant; tags: N-terminal GST; dsDNA, one strand shown
# T2 sequence: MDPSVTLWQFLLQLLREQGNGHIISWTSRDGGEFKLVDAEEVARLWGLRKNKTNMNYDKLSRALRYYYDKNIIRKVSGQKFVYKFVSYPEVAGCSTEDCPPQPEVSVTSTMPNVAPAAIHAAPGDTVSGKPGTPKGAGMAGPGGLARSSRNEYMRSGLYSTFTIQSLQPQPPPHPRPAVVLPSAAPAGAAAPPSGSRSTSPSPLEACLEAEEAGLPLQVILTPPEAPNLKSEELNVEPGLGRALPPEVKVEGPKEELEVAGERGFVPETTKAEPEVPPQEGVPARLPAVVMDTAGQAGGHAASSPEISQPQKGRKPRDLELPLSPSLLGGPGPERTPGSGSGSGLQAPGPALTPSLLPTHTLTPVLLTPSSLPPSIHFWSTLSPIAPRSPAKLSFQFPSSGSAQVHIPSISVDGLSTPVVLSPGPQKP
# Procedure, shortened: as §1
# GABPA = molecular target: T3, GABPA (Homo sapiens, UniProt Q06546 1-454); conditions: protein: recombinant; tags: N-terminal GST; dsDNA, one strand shown
# T3 sequence: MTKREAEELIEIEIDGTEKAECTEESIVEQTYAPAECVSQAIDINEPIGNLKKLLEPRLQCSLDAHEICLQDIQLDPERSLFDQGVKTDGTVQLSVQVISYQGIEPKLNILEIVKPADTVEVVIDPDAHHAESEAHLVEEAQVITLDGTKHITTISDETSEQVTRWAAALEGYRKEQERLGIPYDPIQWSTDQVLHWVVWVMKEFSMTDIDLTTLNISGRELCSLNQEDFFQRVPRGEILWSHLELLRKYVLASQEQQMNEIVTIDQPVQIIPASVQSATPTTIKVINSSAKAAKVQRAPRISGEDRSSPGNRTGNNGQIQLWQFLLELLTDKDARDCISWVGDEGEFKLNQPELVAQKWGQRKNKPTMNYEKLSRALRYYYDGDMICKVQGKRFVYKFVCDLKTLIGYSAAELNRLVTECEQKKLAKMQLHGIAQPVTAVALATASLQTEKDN
# Procedure, shortened: as §1
# ERG = molecular target: T4, ERG (Homo sapiens, UniProt P11308 1-479); conditions: protein: recombinant; tags: N-terminal GST; dsDNA, one strand shown
# T4 sequence: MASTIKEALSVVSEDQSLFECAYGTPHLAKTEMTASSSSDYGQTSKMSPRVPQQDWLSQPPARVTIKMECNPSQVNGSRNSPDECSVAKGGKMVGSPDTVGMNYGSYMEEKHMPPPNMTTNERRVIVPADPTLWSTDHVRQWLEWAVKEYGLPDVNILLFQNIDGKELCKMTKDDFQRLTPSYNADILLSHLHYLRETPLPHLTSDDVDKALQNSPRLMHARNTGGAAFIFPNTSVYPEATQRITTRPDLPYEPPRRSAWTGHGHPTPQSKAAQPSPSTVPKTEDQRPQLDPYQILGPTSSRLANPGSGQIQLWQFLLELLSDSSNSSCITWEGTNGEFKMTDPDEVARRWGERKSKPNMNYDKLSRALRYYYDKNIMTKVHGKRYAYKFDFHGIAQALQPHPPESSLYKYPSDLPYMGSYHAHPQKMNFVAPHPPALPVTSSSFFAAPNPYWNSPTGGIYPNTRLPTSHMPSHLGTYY
# Procedure, shortened: as §1
# ELF1 = ELF1 (Homo sapiens, UniProt P32519 1-619); conditions: protein: recombinant; tags: N-terminal GST; dsDNA, one strand shown
# Procedure, shortened: as §1
# EHF = molecular target: T5, EHF (Homo sapiens, UniProt Q9NZC4 1-300); conditions: protein: recombinant; tags: N-terminal GST; dsDNA, one strand shown
# T5 sequence: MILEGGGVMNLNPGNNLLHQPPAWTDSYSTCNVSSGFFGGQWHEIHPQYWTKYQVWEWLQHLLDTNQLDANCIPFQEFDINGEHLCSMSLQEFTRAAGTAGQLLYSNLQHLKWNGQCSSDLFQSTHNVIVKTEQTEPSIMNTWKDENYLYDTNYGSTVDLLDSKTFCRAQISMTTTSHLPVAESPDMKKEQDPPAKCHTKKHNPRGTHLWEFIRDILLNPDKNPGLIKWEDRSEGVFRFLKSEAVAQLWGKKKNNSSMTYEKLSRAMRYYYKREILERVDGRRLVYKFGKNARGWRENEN
# Procedure, shortened: as §1
# SPI1 = SPI1 (Homo sapiens, UniProt P17947 1-270); conditions: protein: recombinant; tags: N-terminal GST; dsDNA, one strand shown
# Procedure, shortened: as §1
# SPIB = SPIB (Homo sapiens, UniProt Q01892 1-262); conditions: protein: recombinant; tags: N-terminal GST; dsDNA, one strand shown
# Procedure, shortened: as §1
# ELK3 = molecular target: T6, ELK3 (Homo sapiens, UniProt P41970 1-407); conditions: protein: recombinant; tags: N-terminal GST; dsDNA, one strand shown
# T6 sequence: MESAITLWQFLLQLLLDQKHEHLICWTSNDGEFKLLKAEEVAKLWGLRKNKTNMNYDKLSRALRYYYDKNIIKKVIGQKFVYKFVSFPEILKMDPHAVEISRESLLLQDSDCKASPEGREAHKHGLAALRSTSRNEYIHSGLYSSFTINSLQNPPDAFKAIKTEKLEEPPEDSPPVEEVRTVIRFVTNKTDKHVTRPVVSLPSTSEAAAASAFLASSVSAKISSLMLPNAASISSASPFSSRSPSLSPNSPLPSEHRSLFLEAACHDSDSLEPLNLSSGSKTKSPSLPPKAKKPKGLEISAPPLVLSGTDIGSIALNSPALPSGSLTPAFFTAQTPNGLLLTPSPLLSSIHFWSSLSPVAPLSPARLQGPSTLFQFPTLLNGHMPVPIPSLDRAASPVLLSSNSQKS
# Procedure, shortened: as §1
# FEV = molecular target: T7, FEV (Homo sapiens, UniProt Q99581 1-238); conditions: protein: recombinant; tags: N-terminal GST; dsDNA, one strand shown
# T7 sequence: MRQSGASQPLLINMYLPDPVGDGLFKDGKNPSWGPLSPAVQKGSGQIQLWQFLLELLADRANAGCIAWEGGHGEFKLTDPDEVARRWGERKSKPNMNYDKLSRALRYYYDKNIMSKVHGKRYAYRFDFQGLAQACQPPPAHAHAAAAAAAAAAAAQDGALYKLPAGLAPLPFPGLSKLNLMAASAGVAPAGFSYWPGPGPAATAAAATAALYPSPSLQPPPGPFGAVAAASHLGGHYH
# Procedure, shortened: as §1
# ETV5 = ETV5 (Homo sapiens, UniProt P41161 1-510); conditions: protein: recombinant; tags: N-terminal GST; dsDNA, one strand shown
# Procedure, shortened: as §1
# HSF1 = HSF1 (Homo sapiens, UniProt Q00613 1-529); conditions: protein: recombinant; tags: N-terminal GST; chain copies: 3; dsDNA, one strand shown
# Procedure, shortened: as §1
# SPIC = molecular target: T8, SPIC (Homo sapiens, UniProt Q8N5J4 1-248); conditions: protein: recombinant; tags: N-terminal GST; dsDNA, one strand shown
# T8 sequence: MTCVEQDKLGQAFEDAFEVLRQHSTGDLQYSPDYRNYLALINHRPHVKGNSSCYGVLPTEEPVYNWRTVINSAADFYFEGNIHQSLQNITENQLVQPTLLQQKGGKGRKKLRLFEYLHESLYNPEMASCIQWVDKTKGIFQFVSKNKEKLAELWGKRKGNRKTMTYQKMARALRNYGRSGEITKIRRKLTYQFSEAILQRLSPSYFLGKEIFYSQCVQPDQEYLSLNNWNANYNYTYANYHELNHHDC
# Procedure, shortened: as §1
# ELF4 = ELF4 (Homo sapiens, UniProt Q99607 1-663); conditions: protein: recombinant; tags: N-terminal GST; dsDNA, one strand shown
# Procedure, shortened: as §1
# ELK4 = molecular target: T9, ELK4 (Homo sapiens, UniProt P28324-2 1-405); conditions: protein: recombinant; tags: N-terminal GST; dsDNA, one strand shown
# T9 sequence: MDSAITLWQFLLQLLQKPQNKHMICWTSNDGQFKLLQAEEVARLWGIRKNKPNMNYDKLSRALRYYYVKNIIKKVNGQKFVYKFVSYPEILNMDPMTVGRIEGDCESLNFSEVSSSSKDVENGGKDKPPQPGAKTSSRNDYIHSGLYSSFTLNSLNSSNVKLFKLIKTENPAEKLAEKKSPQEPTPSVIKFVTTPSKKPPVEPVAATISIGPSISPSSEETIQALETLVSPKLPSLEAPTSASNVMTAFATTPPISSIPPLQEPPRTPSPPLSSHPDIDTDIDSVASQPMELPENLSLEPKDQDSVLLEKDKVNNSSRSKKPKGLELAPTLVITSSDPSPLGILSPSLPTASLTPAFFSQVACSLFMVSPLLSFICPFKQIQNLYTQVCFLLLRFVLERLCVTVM
# Procedure, shortened: as §1
# ETV2 = molecular target: T10, ETV2 (Homo sapiens, UniProt O00321 1-342); conditions: protein: recombinant; tags: N-terminal GST; dsDNA, one strand shown
# T10 sequence: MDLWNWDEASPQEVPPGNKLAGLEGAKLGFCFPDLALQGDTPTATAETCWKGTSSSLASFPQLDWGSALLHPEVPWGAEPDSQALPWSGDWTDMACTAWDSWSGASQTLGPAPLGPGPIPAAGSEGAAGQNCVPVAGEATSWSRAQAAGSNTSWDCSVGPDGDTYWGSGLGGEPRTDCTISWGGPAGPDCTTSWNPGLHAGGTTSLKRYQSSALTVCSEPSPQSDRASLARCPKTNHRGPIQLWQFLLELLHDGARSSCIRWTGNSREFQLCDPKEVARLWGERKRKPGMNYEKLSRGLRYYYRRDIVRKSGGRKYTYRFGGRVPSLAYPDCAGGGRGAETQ
# Procedure, shortened: as §1
# ELF3 = molecular target: T11, ELF3 (Homo sapiens, UniProt P78545 1-371); conditions: protein: recombinant; tags: N-terminal GST; dsDNA, one strand shown
# T11 sequence: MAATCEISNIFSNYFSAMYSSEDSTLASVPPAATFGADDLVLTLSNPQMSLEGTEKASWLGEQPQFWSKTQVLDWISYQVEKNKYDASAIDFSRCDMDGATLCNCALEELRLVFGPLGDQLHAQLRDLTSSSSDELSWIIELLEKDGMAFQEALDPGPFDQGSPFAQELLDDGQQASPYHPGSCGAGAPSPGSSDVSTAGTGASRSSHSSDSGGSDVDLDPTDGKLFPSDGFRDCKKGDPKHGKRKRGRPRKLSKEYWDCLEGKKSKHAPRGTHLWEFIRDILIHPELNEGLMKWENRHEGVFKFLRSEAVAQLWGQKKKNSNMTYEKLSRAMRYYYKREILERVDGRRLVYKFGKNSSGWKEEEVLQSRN
# Procedure, shortened: as §1
# CRX = CRX (Homo sapiens, UniProt O43186 1-299); conditions: protein: recombinant; tags: N-terminal GST; dsDNA, one strand shown
# Procedure, shortened: as §1
# ETV1 = ETV1 (Homo sapiens, UniProt P50549 1-477); conditions: protein: recombinant; tags: N-terminal GST; dsDNA, one strand shown
# Procedure, shortened: as §1
# ETV5, sequence (P41161 whole entry): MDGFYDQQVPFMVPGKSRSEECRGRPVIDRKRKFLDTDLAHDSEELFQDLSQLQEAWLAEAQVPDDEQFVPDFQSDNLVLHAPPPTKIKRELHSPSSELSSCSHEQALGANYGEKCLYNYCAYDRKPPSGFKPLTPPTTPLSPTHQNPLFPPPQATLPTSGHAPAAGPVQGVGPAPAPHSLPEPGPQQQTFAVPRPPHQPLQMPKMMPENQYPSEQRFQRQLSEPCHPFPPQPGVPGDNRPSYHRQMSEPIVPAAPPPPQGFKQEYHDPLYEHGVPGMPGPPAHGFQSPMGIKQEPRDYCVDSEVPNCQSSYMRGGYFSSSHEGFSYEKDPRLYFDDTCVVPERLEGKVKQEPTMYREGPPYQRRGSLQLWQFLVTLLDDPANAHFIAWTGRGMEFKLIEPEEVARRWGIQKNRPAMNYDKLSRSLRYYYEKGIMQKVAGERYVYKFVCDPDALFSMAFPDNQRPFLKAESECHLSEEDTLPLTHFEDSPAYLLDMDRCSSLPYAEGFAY
# ELF1, sequence (P32519 whole entry): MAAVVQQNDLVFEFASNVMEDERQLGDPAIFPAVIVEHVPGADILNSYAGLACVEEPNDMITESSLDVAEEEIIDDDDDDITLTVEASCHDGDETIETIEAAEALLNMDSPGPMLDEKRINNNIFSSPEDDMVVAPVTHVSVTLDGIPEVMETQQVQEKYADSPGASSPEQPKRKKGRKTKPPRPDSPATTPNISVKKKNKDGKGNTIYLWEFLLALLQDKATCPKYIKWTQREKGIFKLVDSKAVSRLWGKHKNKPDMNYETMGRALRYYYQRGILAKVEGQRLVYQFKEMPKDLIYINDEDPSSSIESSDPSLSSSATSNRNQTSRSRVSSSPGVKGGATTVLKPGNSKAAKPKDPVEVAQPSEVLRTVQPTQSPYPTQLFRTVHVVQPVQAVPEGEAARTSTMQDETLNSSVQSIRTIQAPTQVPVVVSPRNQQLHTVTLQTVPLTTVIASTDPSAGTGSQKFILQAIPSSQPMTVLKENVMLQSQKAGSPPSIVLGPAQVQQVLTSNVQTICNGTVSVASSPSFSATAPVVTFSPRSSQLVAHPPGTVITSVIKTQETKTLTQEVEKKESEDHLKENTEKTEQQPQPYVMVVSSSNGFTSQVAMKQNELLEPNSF
# CRX, sequence (O43186 whole entry): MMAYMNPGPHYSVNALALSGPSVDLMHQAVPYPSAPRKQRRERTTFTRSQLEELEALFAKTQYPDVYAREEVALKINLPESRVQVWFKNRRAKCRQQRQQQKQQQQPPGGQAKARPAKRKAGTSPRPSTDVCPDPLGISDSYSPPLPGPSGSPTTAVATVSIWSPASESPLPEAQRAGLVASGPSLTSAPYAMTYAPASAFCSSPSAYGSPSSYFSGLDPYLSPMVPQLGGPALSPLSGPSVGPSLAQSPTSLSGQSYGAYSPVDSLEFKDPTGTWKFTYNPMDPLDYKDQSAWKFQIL
# HSF1, sequence (Q00613 whole entry): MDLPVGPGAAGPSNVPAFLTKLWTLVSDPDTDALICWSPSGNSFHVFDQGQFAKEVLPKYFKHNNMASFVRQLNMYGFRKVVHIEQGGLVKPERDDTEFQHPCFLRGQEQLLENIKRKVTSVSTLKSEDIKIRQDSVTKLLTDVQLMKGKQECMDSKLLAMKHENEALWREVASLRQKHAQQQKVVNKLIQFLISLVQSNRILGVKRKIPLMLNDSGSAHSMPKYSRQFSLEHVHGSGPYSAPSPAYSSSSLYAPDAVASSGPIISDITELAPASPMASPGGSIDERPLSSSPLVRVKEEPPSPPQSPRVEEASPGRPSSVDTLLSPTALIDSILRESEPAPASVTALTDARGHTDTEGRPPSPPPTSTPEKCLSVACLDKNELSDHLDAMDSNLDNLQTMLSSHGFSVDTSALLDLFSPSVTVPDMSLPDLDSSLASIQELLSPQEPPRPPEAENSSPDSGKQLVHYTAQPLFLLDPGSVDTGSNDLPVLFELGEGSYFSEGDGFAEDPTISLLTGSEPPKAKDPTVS
# ELF4, sequence (Q99607 whole entry): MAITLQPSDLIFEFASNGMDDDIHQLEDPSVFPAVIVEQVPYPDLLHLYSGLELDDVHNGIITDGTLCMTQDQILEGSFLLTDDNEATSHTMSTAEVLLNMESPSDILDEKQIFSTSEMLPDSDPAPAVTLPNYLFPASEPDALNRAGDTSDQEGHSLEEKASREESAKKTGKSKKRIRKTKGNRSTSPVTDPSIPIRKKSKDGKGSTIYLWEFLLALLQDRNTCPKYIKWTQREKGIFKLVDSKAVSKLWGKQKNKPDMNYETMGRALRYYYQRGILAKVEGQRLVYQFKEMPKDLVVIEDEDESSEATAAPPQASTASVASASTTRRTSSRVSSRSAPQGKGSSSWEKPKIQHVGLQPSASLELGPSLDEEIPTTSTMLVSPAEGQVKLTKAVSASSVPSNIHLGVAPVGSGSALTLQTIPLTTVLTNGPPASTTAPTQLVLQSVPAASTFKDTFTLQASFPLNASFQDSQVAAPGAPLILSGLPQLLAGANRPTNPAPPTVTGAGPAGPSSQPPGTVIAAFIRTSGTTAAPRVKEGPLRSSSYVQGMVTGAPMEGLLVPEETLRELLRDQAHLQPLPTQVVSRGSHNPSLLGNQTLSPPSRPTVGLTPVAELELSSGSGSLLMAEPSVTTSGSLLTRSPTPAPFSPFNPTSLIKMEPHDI
# ETV1, sequence (P50549 whole entry): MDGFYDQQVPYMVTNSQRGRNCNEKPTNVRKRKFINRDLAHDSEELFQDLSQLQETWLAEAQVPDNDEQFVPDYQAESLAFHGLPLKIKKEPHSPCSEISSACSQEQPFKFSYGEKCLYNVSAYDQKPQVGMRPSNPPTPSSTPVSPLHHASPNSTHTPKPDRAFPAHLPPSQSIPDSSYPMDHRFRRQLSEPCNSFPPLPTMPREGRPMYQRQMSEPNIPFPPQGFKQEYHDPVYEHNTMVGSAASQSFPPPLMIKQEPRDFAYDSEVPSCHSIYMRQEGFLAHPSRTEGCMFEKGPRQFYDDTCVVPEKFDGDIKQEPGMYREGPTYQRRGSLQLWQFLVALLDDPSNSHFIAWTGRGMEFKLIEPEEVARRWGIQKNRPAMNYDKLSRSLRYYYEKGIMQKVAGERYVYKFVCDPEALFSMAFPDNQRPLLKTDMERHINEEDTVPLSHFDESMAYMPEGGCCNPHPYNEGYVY
# SPIB, sequence (Q01892 whole entry): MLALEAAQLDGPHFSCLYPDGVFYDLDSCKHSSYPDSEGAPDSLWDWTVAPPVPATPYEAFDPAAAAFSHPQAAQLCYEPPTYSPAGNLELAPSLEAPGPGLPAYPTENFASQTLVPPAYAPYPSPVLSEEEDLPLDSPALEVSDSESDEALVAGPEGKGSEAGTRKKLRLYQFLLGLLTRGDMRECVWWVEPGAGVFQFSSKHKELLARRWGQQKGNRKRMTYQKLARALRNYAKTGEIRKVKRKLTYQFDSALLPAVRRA
sequence,measurement,setting,value
CTAGTT,binding signal,FLI1,"1.37 fold enrichment (6-mer frequency, TF over GST control)"
same,binding signal,ELK1,"1.4 fold enrichment (6-mer frequency, TF over GST control)"
same,binding signal,GABPA,"1.42 fold enrichment (6-mer frequency, TF over GST control)"
same,binding signal,ERG,"1.3 fold enrichment (6-mer frequency, TF over GST control)"
same,binding signal,ELF1,"1.31 fold enrichment (6-mer frequency, TF over GST control)"
same,binding signal,EHF,"1.23 fold enrichment (6-mer frequency, TF over GST control)"
same,binding signal,SPI1,"1.34 fold enrichment (6-mer frequency, TF over GST control)"
same,binding signal,SPIB,"1.48 fold enrichment (6-mer frequency, TF over GST control)"
same,binding signal,ELK3,"1.21 fold enrichment (6-mer frequency, TF over GST control)"
same,binding signal,FEV,"1.23 fold enrichment (6-mer frequency, TF over GST control)"
same,binding signal,ETV5,"1.31 fold enrichment (6-mer frequency, TF over GST control)"
same,binding signal,HSF1,"1.51 fold enrichment (6-mer frequency, TF over GST control)"
same,binding signal,SPIC,"1.47 fold enrichment (6-mer frequency, TF over GST control)"
same,binding signal,ELF4,"1.35 fold enrichment (6-mer frequency, TF over GST control)"
same,binding signal,ELK4,"1.54 fold enrichment (6-mer frequency, TF over GST control)"
same,binding signal,ETV2,"1.32 fold enrichment (6-mer frequency, TF over GST control)"
same,binding signal,ELF3,"1.38 fold enrichment (6-mer frequency, TF over GST control)"
same,binding signal,CRX,"1.16 fold enrichment (6-mer frequency, TF over GST control)"
same,binding signal,ETV1,"1.35 fold enrichment (6-mer frequency, TF over GST control)"
